Test results from PubChem BioAssay AID588689 (Southern Research Specialized Biocontainment Screening …, 2011).
The campaign covered roughly 340,000 compounds. About 1,000 (0.29%) were called active. Rule as the data show it: inconclusive = inhibition above about 29% without an active follow-up result; inactive = below that. Only a sample is shown. Potency and affinity values are given separately.

Molecular target: Genome polyprotein (Dengue virus type 2 (strain 16681-PDK53)) (UniProt P29991)
Test: flavivirus cap methylation enzyme inhibition – biochemical, confirmation dose response, primary screen (AID 588689)
Conditions: Dengue-2 NS5 methyltransferase capping enzyme assay, at 25 µM, stronger effect = higher value

Sequence of Genome polyprotein (Dengue virus type 2 (strain 16681-PDK53)) (P29991 whole entry, looked up): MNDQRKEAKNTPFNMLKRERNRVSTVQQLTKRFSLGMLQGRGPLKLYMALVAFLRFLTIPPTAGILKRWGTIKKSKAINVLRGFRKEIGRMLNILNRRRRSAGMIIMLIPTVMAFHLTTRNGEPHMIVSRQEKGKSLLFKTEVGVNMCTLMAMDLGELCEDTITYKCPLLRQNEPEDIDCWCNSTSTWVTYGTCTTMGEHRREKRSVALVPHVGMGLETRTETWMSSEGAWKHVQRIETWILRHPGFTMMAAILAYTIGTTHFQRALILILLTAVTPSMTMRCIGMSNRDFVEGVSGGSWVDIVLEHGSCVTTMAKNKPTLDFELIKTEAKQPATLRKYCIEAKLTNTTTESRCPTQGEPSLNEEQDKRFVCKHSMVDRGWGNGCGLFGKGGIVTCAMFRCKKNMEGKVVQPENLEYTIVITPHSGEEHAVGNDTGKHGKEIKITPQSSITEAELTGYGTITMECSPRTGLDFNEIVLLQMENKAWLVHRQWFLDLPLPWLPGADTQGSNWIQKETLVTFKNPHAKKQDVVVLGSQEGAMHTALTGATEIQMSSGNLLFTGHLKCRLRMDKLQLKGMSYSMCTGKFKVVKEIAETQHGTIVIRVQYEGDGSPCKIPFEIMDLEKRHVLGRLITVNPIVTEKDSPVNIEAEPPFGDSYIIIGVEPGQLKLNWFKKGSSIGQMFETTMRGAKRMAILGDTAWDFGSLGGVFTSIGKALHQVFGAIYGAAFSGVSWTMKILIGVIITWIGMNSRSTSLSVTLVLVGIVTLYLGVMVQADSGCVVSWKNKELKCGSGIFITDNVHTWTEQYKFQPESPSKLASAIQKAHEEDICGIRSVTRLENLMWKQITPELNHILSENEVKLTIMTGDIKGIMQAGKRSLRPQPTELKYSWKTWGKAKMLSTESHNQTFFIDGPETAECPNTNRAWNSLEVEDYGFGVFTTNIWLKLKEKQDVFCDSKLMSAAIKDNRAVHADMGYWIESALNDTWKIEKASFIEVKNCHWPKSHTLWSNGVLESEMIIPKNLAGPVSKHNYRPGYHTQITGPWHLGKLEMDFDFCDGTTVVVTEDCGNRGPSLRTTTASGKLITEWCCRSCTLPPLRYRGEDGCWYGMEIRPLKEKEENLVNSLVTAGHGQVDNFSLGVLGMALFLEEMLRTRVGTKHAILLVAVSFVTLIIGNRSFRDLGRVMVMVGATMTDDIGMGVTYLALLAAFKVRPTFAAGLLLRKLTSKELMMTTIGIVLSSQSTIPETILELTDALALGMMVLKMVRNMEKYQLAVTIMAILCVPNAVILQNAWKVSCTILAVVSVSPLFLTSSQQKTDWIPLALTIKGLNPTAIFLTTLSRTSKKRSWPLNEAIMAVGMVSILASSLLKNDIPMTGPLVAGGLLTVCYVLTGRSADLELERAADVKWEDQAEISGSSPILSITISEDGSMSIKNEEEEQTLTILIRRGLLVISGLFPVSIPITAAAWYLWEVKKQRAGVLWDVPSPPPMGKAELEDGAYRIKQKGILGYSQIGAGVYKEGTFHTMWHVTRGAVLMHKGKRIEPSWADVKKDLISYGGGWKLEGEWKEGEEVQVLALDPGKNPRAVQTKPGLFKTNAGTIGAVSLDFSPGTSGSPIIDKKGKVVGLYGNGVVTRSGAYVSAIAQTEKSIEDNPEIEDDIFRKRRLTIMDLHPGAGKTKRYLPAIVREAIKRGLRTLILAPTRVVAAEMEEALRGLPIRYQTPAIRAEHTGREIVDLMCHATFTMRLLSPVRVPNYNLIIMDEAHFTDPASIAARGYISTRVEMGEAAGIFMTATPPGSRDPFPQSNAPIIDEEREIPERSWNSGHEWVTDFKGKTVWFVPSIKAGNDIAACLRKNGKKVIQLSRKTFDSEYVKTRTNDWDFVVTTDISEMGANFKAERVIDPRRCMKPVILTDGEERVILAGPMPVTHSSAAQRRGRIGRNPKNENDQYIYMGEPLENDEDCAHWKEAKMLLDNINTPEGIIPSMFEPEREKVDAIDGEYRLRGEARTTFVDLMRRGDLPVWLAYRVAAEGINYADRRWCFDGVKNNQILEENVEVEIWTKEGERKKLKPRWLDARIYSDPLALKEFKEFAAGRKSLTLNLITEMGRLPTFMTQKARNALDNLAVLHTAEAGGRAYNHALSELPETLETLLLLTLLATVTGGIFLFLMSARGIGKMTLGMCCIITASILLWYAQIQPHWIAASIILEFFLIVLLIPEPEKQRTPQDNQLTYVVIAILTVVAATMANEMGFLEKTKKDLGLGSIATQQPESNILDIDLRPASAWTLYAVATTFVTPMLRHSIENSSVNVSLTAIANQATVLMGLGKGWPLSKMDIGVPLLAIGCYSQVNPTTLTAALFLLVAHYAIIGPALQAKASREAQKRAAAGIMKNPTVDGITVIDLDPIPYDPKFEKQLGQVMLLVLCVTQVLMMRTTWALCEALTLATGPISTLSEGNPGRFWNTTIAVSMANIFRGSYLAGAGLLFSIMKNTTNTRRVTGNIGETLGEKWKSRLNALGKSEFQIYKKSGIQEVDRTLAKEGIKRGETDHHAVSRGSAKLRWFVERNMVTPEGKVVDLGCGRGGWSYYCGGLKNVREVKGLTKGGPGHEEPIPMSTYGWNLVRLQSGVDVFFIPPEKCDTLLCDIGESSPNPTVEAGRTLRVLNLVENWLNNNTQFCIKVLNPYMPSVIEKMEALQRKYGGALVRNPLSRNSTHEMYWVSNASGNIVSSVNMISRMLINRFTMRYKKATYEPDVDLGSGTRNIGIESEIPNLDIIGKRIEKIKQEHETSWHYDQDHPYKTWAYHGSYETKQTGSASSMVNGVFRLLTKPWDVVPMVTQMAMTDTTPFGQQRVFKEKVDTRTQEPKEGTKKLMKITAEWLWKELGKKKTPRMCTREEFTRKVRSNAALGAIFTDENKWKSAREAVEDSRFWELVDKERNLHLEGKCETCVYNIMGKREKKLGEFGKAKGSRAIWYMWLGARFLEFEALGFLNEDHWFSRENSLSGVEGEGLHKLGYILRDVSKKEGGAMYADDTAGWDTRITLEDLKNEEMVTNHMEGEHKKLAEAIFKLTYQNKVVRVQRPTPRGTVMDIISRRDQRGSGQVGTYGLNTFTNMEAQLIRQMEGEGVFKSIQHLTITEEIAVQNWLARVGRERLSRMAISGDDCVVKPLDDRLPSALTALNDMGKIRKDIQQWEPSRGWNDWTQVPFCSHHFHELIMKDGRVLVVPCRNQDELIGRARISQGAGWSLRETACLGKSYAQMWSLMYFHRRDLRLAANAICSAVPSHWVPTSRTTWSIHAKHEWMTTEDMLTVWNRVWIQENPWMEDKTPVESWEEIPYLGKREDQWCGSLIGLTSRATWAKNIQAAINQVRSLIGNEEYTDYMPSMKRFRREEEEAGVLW

Row | Compound | inhibition | inhibition (measured here: pilot screen replicate inhibition)
1 | Cc1cnc(=O)[nH]c1SCc1ccc([N+](=O)[O-])cc1 | 9.19% (inactive) | –
2 | CCOC(=O)N1CCC(NC(=O)c2cc3sccc3n2CC)CC1 | -4.86% (inactive) | –
3 | Oc1c(Br)cc(Br)cc1/C=N/Nc1ccc(Cl)nn1 | 7.11% (inactive) | –
4 | CCN(CC)c1ccc(/C=N/Nc2cccc(C)c2)c(O)c1 | 7.27% (inactive) | –
5 | Oc1ccc(/C=N/NC(=S)Nc2cccnc2)c(O)c1 | -3.64% (inactive) | –
6 | Oc1cccc(/C=N/NC(=S)Nc2cccnc2)c1O | -2.88% (inactive) | –
7 | Oc1ccc(/C=N/Nc2ccc(Cl)nn2)cc1O | 2.61% (inactive) | –
8 | Cc1cccc(N/N=C/c2ccccc2O)c1 | -8.43% (inactive) | –
9 | COc1ccc(CCC(=O)N2CCN(C3CCCCC3)CC2)cc1 | -7.21% (inactive) | –
10 | CC(=O)N1CCN(Cc2nc3cc(NC(=O)c4ccccc4C)ccc3n2C)CC1 | -0.69% (inactive) | –
11 | Cc1cc2ncn(C3CC(O)C(CO)O3)c2cc1C (centres undefined) | 2.33% (inactive) | –
12 | COc1ccc(-c2nn(-c3ccccc3)cc2/C=N/NC(=O)c2cccc(S(=O)(=O)Nc3ccccc3OC)c2)cc1 | -3.64% (inactive) | –
13 | C=CCc1cccc2cc(C(=O)N3CCN(C(=O)c4ccccc4)CC3)c(=O)oc12 | -4.98% (inactive) | –
14 | C[C@@H]1CN([C@@H](C)CO)S(=O)(=O)c2ccc(Br)cc2O[C@H]1CN(C)C(=O)c1ccncc1 | -4.96% (inactive) | –
15 | O=C1NC(=O)/C(=C\c2ccc(Oc3ccc([N+](=O)[O-])cn3)cc2)S1 | 10.2% (inactive) | –
16 | O=C1NC(=S)N/C1=C\c1cccc([N+](=O)[O-])c1 | 2.76% (inactive) | –
17 | O=C1c2ccccc2C(=O)N1/N=C/c1ccc(Oc2ccc([N+](=O)[O-])cn2)cc1 | -2.91% (inactive) | –
18 | CN(C)c1ccc(/C=N/NC(N)=S)cc1[N+](=O)[O-] | -11.3% (inactive) | –
19 | O=C(c1ccc(N2CCOCC2)c([N+](=O)[O-])c1)N1CCN(c2ccccc2)CC1 | -9.43% (inactive) | –
20 | CC(C)CN(CC(C)C)c1ccc(/C=N/n2cnnc2)cc1[N+](=O)[O-] | -1.82% (inactive) | –

Row | Compound | inhibition | inhibition (measured here: pilot screen replicate inhibition)
21 | Cc1ccc(/C=C2\NC(=S)NC2=O)cc1[N+](=O)[O-] | 3.12% (inactive) | –
22 | COc1ccc(N2CCN(C(=O)c3ccccc3)CC2)c([N+](=O)[O-])c1 | 0% (inactive) | –
23 | COc1ccc(NC(=O)C2CCCN(C(=O)c3ccc(Cl)cc3)C2)cc1S(=O)(=O)N(C)C (centres undefined) | -6.34% (inactive) | –
24 | CCOc1ccc(NC(=O)c2ccc3c(c2)N(Cc2ccc(F)cc2)C(=O)CS3=O)cc1 (centres undefined) | -7.95% (inactive) | –
25 | COCCN(C(=S)Nc1ccc(Cl)cc1OC)C1CCN(C(C)=O)CC1 | -5.17% (inactive) | –
26 | Cc1cc2c(cc1S(=O)(=O)N1CCOCC1)NC(=O)CO2 | -0.83% (inactive) | –
27 | COc1ccc(S(=O)(=O)NCC2CCCO2)cc1NC(=O)c1ccc(Cl)cc1 (centres undefined) | -0.72% (inactive) | –
28 | C[C@@H]1CN([C@H](C)CO)C(=O)c2cc(NS(=O)(=O)c3cn(C)cn3)ccc2O[C@H]1CN(C)C(=O)Nc1ccccc1 | -1.59% (inactive) | –
29 | Cc1ccc(C(=O)NC(=S)Nc2ccc(N3CCOCC3)cc2)c(C)c1 | -1.43% (inactive) | –
30 | COc1cccc(N(C(=O)c2snc(C(N)=O)c2N)C(C(=O)NCC2CCCO2)c2ccc(F)cc2)c1 (centres undefined) | -6.68% (inactive) | –
31 | CN(C)c1ccc(/C=C/C(=O)c2ccccc2)cc1[N+](=O)[O-] | 7.8% (inactive) | –
32 | CN(C)c1ccc(/C=N/N=C(N)N)cc1[N+](=O)[O-] | -2.95% (inactive) | –
33 | O=C1NC(=O)c2cc(Oc3ccc([N+](=O)[O-])cc3)ccc21 | 0.39% (inactive) | –
34 | O=C1Nc2ccccc2/C1=C/c1ccc([N+](=O)[O-])cc1 | -15.7% (inactive) | –
35 | COc1ccc(C=O)cc1OS(=O)(=O)c1ccccc1[N+](=O)[O-] | 11% (inactive) | –
36 | COc1cc(C=O)ccc1OS(=O)(=O)c1ccccc1[N+](=O)[O-] | -9.17% (inactive) | –
37 | CC(C)(C)NC(=O)CN(C(=O)C1CSC(=O)C1)c1ccccc1F (centres undefined) | -7.12% (inactive) | –
38 | O=C(O)c1ccc(NC(=O)c2cccc(C(=O)Nc3ccc(C(=O)O)cc3)n2)cc1 | -1.63% (inactive) | –
39 | Cc1ncn(-c2ccccc2)c1-c1ccccc1 | 0% (inactive) | –
40 | CCN(CC)S(=O)(=O)c1ccc(OC)c(NS(=O)(=O)c2cccc(C(=O)O)c2)c1 | 7.95% (inactive) | –

Row | Compound | inhibition | inhibition (measured here: pilot screen replicate inhibition)
41 | CC(=O)n1cc(CO)c2ccccc21 | -0.72% (inactive) | –
42 | CC(=O)n1cc(/C=C2/N=C(c3ccccc3)OC2=O)c2ccccc21 | 19.9% (inactive) | –
43 | COC(=O)Cn1cc(C(=O)OC)c2ccccc21 | -2.39% (inactive) | –
44 | CN=C1S/C(=C\c2cn(CC(=O)OC)c3ccccc23)C(=O)N1C | -17.1% (inactive) | –
45 | COc1ccc(/C=N/NC(=O)c2ccc(O)cc2O)cc1CSc1ccccn1 | 2.91% (inactive) | –
46 | CCOC(=O)c1c(NC(=O)CSc2nnnn2C)sc(C)c1C | -3.98% (inactive) | –
47 | Cc1ccc(C2NC(=S)N3C(c4ccc(C)cc4)NC(=S)N23)cc1 (centres undefined) | -0.57% (inactive) | –
48 | COc1cccc(NC(=O)c2ccccc2-c2ccccc2C(=O)O)c1 | -10.1% (inactive) | –
49 | CCn1c2ccccc2c2cc(NC(=O)c3ccccc3[N+](=O)[O-])ccc21 | 1.28% (inactive) | –
50 | Cc1ccc(NC(=O)c2ccccc2-c2ccccc2C(=O)O)cc1C | -2.19% (inactive) | –
51 | COc1ccc(NC(=O)c2ccccc2-c2ccccc2C(=O)O)cc1 | -8.51% (inactive) | –
52 | CCn1c2ccccc2c2cc(NC(C)=O)ccc21 | 4.77% (inactive) | –
53 | O=C(Nc1ccc2c(c1)C(=O)c1ccccc1-2)c1ccccc1 | -0.39% (inactive) | –
54 | CC(=O)Nc1ccc(-c2nc3cc(Cl)ccc3o2)cc1 | 0% (inactive) | –
55 | O=C(O)c1ccccc1-c1ccccc1C(=O)Nc1cccc(-c2nc3ccccc3o2)c1 | 8.19% (inactive) | –
56 | CCN(CC)S(=O)(=O)c1cccc(NC(=O)COC(=O)/C=C/c2cccs2)c1 | -2.65% (inactive) | –
57 | O=C(O)C1CCN(C(=O)Cc2ccccc2)CC1 | 2.22% (inactive) | –
58 | c1ccc(C2CC(c3ccccc3)C(c3ccccc3)N2)cc1 (centres undefined) | -3.92% (inactive) | -2.44%
